SMILES strings stand for the structures. Where “and” joins values, the source holds several entries; their conditions need not be identical. Equal entries are not always repeated. Records with an inconclusive call do not appear. Values without a mark were called inactive. Calls of active or inactive are those of the source. Calls follow the shape of the dose curve; as a rule, active = well fitted inhibition curve with a large enough effect; inconclusive = small, poorly fitted or top-dose-only effect; inactive = flat fitted curve, though single readings scatter.
Potency is read from the fitted curve at half-maximal effect.

A short description of this test: BET inhibitor-based combinations targeting novel dependencies in MECOM-rearranged (r) AML: AML-194 cell line (AID 2202237; also: nearly all actives have a fitted effect of over 40% in size;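 as to viability (% of control): plate controls were vehicle wells for no effect and wells without cells for full effect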). The settings on record: AML-194 (MECOM-r AML) viability, CellTiter-Glo, 48 h; series mostly up to 46 µM; viability (% of control): at the top concentration. From the text: Ecotropic viral insertion site 1 (EVI1) is located on chromosome 3q26.2 as part of the MECOM (MDS and EVI1 complex) locus. Under normal hematopoiesis, EVI1 is a regulator of hematopoietic stem cell maintenance and self-renewal and EVI1 levels decrease as the cells differentiate. In approximately 5-10% of de novo acute myeloid leukemia (AML) EVI1 is aberrantly expressed, including Chromosomal inv(3)(q21;q26.2) or t(3;3)(q21;q26.2) alterations (MECOM-r) that account for about 50% of AML with EVI1 overexpression 31. AMLs with high levels of EVI1 have a poor prognosis and an overall survival time averaging between 10-14 months. EVI1 overexpression confers resistance in leukemia cells, highlighting the need to develop new targeted therapies for EVI1 overexpressing AMLs.
Here, we performed an unbiased chemical drug screening by evaluating the single agent activity of a collection of 2,480 oncology-focused, approved and investigational drugs (NCATS Mechanism Interrogation Plates, MIPE v5.0) against a panel of seven AML cell lines. These included four MECOM-r cell-lines (AML-191, AML-194, UCSD-AML1 and HNT-34) and three non-MECOM-r AMLs (MV4-11, OCI-AML3 and SET-2). Exploiting the mechanistic redundancy built in the library, we identified target-level sensitivities in MECOM-r AML cells and relative activity as compared to other AML subtypes.
A collection of 2480 mechanistically annotated dugs (MIPE v5.0) was used to screen four 3q26.2 rearranged AML cell lines and three non-3q26.2 rearranged AML cell lines. This library purposely exploits redundancy by including multiple inhibitors of key onco-targets, while simultaneously encompassing mechanistic diversity, targeting more than 800 distinct mechanisms of action. Briefly, cells were seeded in 5 uL of growth media using a Multidrop Combi dispenser into 1536 well white polystyrene tissue culture treated plates (Corning) at a density of 500cells/well. For each cell-line, for each of the 2480 drugs in MIPE v5.0 library, an 11-point dose curve was generated via a 1536 pin-tool. Plates were incubated for 48 hr at standard incubator conditions, covered by a stainless steel gasketed lid to prevent evaporation. Cell viability was determined by luminescence based, Cell Titer Glo assay (Promega). In detail, 3 uL of Cell Titer Glo were added to each well and plates were incubated at room temperature for 15 min with a stainless-steel lid in place. Luminescence readings were taken using a Viewlux (PerkinElmer) with a 2 s exposure time per plate. Compound dose-response curves were normalized to DMSO and empty well controls on each plate. Quantitative drug activity data from dose-response curves was determined utilizing area Under the Curve (AUC) and Z-transformed AUC (Z-AUC, a mean-centering transformation applied to each individual cell-line screened).
A general note: ATP-based viability assays read luminescence as a measure of living cells.
Turning to `CNC(=O)[C@H](Cc1ccccc1)NC(=O)[C@H](CC(C)C)[C@H](CSc1cccs1)C(=O)NO`, the “viability (% of control)” value is 104%.

For `Cc1cccc(N(C)C(=S)Oc2ccc3ccccc3c2)c1`, the “viability (% of control)” value was 91.9%.

`Cc1ccccc1C(C(=O)NC1CCCCC1)N(C(=O)Cn1ccnc1C)c1cccc(F)c1` (stereo not given): the “viability (% of control)” value is 101%.

As for `Cc1ccc(NC(=O)C2(c3ccc4c(c3)OC(F)(F)O4)CC2)nc1-c1cccc(C(=O)O)c1`, the “viability (% of control)” value was 92.1%.

For the compound `CN[C@@H]1[C@H](O[C@H]2[C@H](O[C@@H]3[C@@H](O)[C@H](O)[C@@H](N=C(N)N)[C@H](O)[C@H]3N=C(N)N)O[C@@H](C)[C@]2(O)C=O)O[C@@H](CO)[C@H](O)[C@H]1O`, the “viability (% of control)” value is 96.3%.

Turning to `OC(Cn1cncn1)(Cn1cncn1)c1ccc(F)cc1F`, the “viability (% of control)” value is 116%.

As for `COc1cc(S(C)(=O)=O)ccc1Nc1nc2ccc(-c3ccc(NC(=O)[C@H](C)c4ccc(F)cc4)cc3)cn2n1`, the Potency is 1.32 µM (active).

Regarding `C#C[C@]1(O)CC[C@H]2[C@@H]3CCc4cc(OC)ccc4[C@H]3CC[C@@]21C`, the “viability (% of control)” value is 117%.

`O=C(O)c1ccc(O)c2ncc(N3CCOCC3)cc12`: the “viability (% of control)” value is 109%.

On to `c1ccc2c(Oc3nc(Nc4ccc(N5CCOCC5)cc4)c4ncn(C5CCCCC5)c4n3)cccc2c1`, for which the “viability (% of control)” value was 96.9%.

For the compound `COC(=O)C1=C(C)NC(C)=C(C(=O)OCCCN2CCC(c3ccccc3)(c3ccccc3)CC2)C1c1cccc([N+](=O)[O-])c1` (stereo not given), the Potency was 20.9 µM (active).

Turning to `Nc1nc(N)nc(-c2cc(Cl)ccc2Cl)n1`, the “viability (% of control)” value is 99.5%.

Regarding `CCCCN(CCCC)C(=O)CN1C[C@H](c2ccc3c(c2)OCO3)[C@@H](C(=O)O)[C@@H]1c1ccc(OC)cc1`, the “viability (% of control)” value is 112%.

On to `Cc1cccc(-c2[nH]c(CNc3ccccc3F)nc2-c2ccc3ncnn3c2)n1`, for which the “viability (% of control)” value is 108%.

`CC(C)c1c2cc(-c3ccnc(NC4CCC(NC5CCOCC5)CC4)n3)ccc2nn1C` (stereo not given): the Potency was 0.417 µM (active).

Regarding `Nc1ccn([C@@H]2CS[C@H](CO)O2)c(=O)n1`, the “viability (% of control)” value is 110%.

Take `CN[C@@H](C)C(=O)N[C@H]1CN(C(=O)CC(C)C)CC[C@H]2CC[C@@H](C(=O)NC(c3ccccc3)c3ccccc3)N2C1=O`: the “viability (% of control)” value was 92.8%.

For the compound `Cc1cccc(Nc2nc(-c3ccncc3)cs2)c1`, the “viability (% of control)” value is 97.1%.

On to `O=c1c(O)c(-c2ccc(O)c(O)c2)oc2cc(O)cc(O)c12`, for which the “viability (% of control)” value was 114%.

Turning to `CCCCNc1ncc2c(-c3ccc(CN4CCN(C)CC4)cc3)cn(C3CCC(O)CC3)c2n1` (stereo not given), the Potency was 742 nM (active) and 1.05 µM (active).

In the case of `Cc1ccc([N+](=O)[O-])cc1S(=O)(=O)N(C)/N=C/c1cnc2ccc(Br)cn12`, the Potency was 0.186 µM (active).

As for `O=C(c1ccc(C(=O)N2CCC(N3CCCC3)CC2)c(Nc2ccccc2)c1)N1CCC(N2CCCC2)CC1`, the “viability (% of control)” value was 115%.

For `CN(C)CCN1C(=O)c2cccc3cc(N)cc(c23)C1=O`, the Potency is 16.6 µM (active).

As for `Cc1ccc(C(C)(O)c2nc3ccccc3s2)c(C)c1` (stereo not given), the “viability (% of control)” value was 93.1%.

As for `CC(Cc1ccc(O)c(O)c1)(NN)C(=O)O` (stereo not given), the “viability (% of control)” value is 101%.

Turning to `O=C1c2c(O)ccc(O)c2C(=O)c2c(NCCNCCO)ccc(NCCNCCO)c21`, the Potency was 0.372 µM (active).

`CCCN1CCN(c2ccc(C(=O)NC3(C(=O)NCC#N)CCCCC3)cc2)CC1`: the “viability (% of control)” value was 100%.

`Cc1cnc(C(=O)NCCc2ccc(S(=O)(=O)NC(=O)NC3CCCCC3)cc2)cn1`: the “viability (% of control)” value was 108%.

In the case of `C[C@]12CC[C@@H]3c4ccc(O)cc4CC[C@H]3[C@@H]1CC[C@@H]2O`, the Potency is 23.5 µM (active).

`CC1=C(C(=O)Nc2cc3cn[nH]c3cc2F)C(c2ccc(C(F)(F)F)cc2)CC(=O)N1` (stereo not given): the “viability (% of control)” value is 88.1%.

As to `N#Cc1ccc(NC(=O)Nc2ccccc2Br)c2n[nH]nc12`, the “viability (% of control)” value is 98%.

Consider `Cc1ccccc1C(=O)c1ccc(Nc2ccc(Br)cc2N)cc1Cl`, for which the “viability (% of control)” value is 93.8%.

For the compound `CCN1CCN(C(=O)N[C@@H](C(=O)N[C@@H]2C(=O)N3C(C(=O)O)=C(CSc4nnnn4C)CS[C@H]23)c2ccc(O)cc2)C(=O)C1=O`, the “viability (% of control)” value is 105%.

For `NC(=O)c1ccc(I)c([N+](=O)[O-])c1`, the “viability (% of control)” value is 99%.

As to `CC(C)[C@H](CO)Nc1nc(Nc2ccc(C(=O)O)c(Cl)c2)c2ncn(C(C)C)c2n1`, the “viability (% of control)” value was 99.9%.

As for `O=C(O)C[C@H](O)C[C@H](O)/C=C/c1c(C2CC2)nc2ccccc2c1-c1ccc(F)cc1`, the Potency is 13.2 µM (active).

With `N#Cc1c(NC(=O)c2cccc3ccccc23)sc2c1CCCC2`, the Potency was 0.332 µM (active).

`FC(F)(F)c1ccc(CNc2ccc(Cc3c[nH]c4ncccc34)cn2)cc1`: the Potency is 16.6 µM (active).

For `CC(C)CC(=O)Nc1n[nH]c2c1CN(C(=O)C1CCN(C)CC1)C2(C)C`, the Potency was 5.9 µM (active).

Consider `CS(=O)(=O)Nc1ccc([N+](=O)[O-])cc1Oc1ccccc1`, for which the “viability (% of control)” value is 114%.

(Values after PubChem BioAssay (NCATS).)
